Bioassay records as filed in PubChem.
A selection: hits, their analogues and other compounds. The true share with any hit is near 8%.
SW480 rereplic = induces DNA re-replication in SW480 colon adenocarcinoma cells. SW480 DNA re-replication, Hoechst DNA content imaging, 48 h. Potency, µM (highest dose often 46.1 µM), most hits filed as activators. 340,000 compounds, 1.8% hits; note: nearly all actives have a fitted effect of over 55% in size
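SW480 cells exposed to compounds for 48 hr at 37 C, 5% CO2, then Hoechst-stained 40 min. Nuclear DNA content imaged by fluorescence scanning (405 nm excitation, 500-530 nm emission); re-replication scored as increased high-intensity nuclei.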
HT1080-NT tox = kills 2HG-producing HT-1080-NT fibrosarcoma cells; Potency, µM (top dose mostly 46.1 µM), actives largely listed as cytotoxic; 360,000 compounds, 1.6% hits; HT-1080-NT fibrosarcoma viability, CellTiter-Glo ATP luminescence, 48 h;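 note: NT is the 2HG producing partner of a matched IDH1 knockdown line; nearly all actives have a fitted effect of over 55% in size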
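Luminescent CellTiter-Glo readout after 48 hours of compound exposure at 37 degrees C defined viability of HT-1080-NT cells. Activity was normalized to DMSO wells and cell-free media wells; concentration-response curves were fitted and assigned curve classes.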
KB-3-1 tox = kills parental KB-3-1 adenocarcinoma cells; KB-3-1 viability, CellTiter-Glo ATP luminescence, 72 h; Potency, µM (titrated, usually from 46.1 µM), hits mostly cytotoxic; 400,000 compounds, 1.4% hits; AID 1347075; note: nearly all actives have a fitted effect of over 60% in size
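Cytotoxicity in the drug-sensitive parental line KB-3-1 was scored as loss of CellTiter-Glo luminescence following 72 h incubation with compound. Values come from curve fitting of normalized concentration-response data.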
HT1080 IDH1KD tx = toxicity to HT-1080 IDH1 knockdown cells (counter line); Potency, µM (top dose mostly 46.1 µM), hits mostly cytotoxic; AID 686971; 360,000 compounds, 2% hits; HT-1080 IDH1 knockdown viability, ATP luminescence, 48 h
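CellTiter-Glo luminescence after 48 h compound exposure at 37 degrees C of IDH1-knockdown HT-1080 cells in 5% FBS RPMI. %Activity scaled between DMSO wells and cell-free media wells, with curves fitted and assigned curve classes.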
MCF10A rerep = DNA re-replication induction in MCF 10a cells | MCF 10A DNA re-replication, Hoechst nuclear intensity, 48 h | Potency, µM (top dose mostly 46.1 µM), most hits filed as activators | 350,000 compounds, 2.9% hits | AID 624296; note: nearly all actives have a fitted effect of over 50% in size
KB-V1 cytotox = kills drug-selected multidrug resistant KB-V1 cells; KB-V1 MDR cells viability, CellTiter-Glo, 72 h; Potency, µM (highest dose often 46.1 µM), actives largely listed as cytotoxic; 400,000 compounds, 3.4% hits; note: nearly all actives have a fitted effect of over 60% in size
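Potencies derive from concentration-effect curves fitted to normalized luminescence (CellTiter-Glo) of KB-V1 cells treated for 72 h at 37 degrees C in phenol-red-free DMEM containing 10% FBS.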
Numbers stand for hits; 0 = inactive; ? = inconclusive; - = no result shown; ! = a repeat was not active; [ ] = dose if it differs, or a comment. Calls come from the whole dose curve; as a rule, active = well fitted curve in the direction sought with a large enough effect; inconclusive = small, poorly fitted or top-dose-only effect, or another doubt; inactive = no such curve, though single readings can be large; an effect the other way counts as inactive or inconclusive.

SMILES	SW480 rereplic	HT1080-NT tox	KB-3-1 tox	HT1080 IDH1KD tx	MCF10A rerep	KB-V1 cytotox
CSc1ccc(CCNC(=O)c2ccc(-c3nc(COc4ccc(C)cc4)c(C)o3)cc2)cc1	-	-	0	-	-	0
CCN(CCCNC(=O)CC(C(=O)N1CCc2ccccc21)n1ccnc1)c1cccc(C)c1 (centres undefined)	0	0	0	?	0	12µM
c1ccc2c(-c3c[nH]c4ccccc34)c3ccccc3nc2c1	?	?	0	?	8.2µM	0
CC12CCC(C(=O)Nc3ccccc3Cl)([C@H](Br)C1=O)C2(C)C (some centres undefined)	0	0	0	0	?	0
O=C(Nc1ccc(Cn2cccn2)cc1)c1ccc(COc2ccc(Br)cc2)cc1	0[9.22 µM]	0	0	0	0	0
Cc1cccc(-n2c(SCC(N)=O)nc3c(c2=O)C2(CCCC2)Cc2ccccc2-3)c1	0	?	?	?	0	3.26µM
O=C(CSc1n[nH]c(-c2ccccn2)n1)Nc1ccccc1	?	?	?	20.6µM	0	0
CCc1cccc(NC(=O)C2CCC(CNS(=O)(=O)c3ccc(Br)s3)CC2)c1 (centres undefined)	-	-	0	-	-	0
O=C(Cc1ccccc1)Nc1ncnc2c1C(c1ccccc1)c1c(ccc3ccccc13)O2 (centres undefined)	?	-	?	-	?	18.4µM
CC(Oc1ccccc1)C(=O)Nc1ccc(C(N)=O)cc1 (centres undefined)	0	0	0	0	?	0
COC(CNC(=O)c1ccc2c3c(onc13)-c1ccccc1C2=O)OC	?	23µM	?	?	?	0
CCN(Cc1ccccc1)c1ccc(/C=C(\C#N)c2ccccn2)cc1	0	0	0	0	21µM	?
Cc1ccc(NC(=O)COC(=O)c2ccccc2OCC(=O)Nc2ccc(Br)cc2)c(C)c1	-	-	0	-	-	0
Cc1cccc(N=C2NN=C(c3c(C)[nH]c4ccccc34)CS2)c1	?	?	0	18.4µM	14.6µM	?
Cc1c(CCC(=O)NCCCn2ccnc2)c(=O)oc2c(C)c3oc4c(c3cc12)CCCC4	0	0	23µM	0	0	0
O=C(c1ccc(Nc2nc3ccccc3n3nnnc23)cc1)N1CCN(c2ccc(F)cc2)CC1	-	-	0	-	-	0
O=C(Nc1ccccc1N1CCCCC1)c1ccc(F)cc1	0	0	0	0	0	0
CC(=O)c1nc2ccccc2n1CCc1ccccc1	0	0	0	0	1.84µM	0
Cc1cccc(-n2cc(-c3ccccc3)c3c(N4CCOCC4)ncnc32)c1	0	20.6µM	0	13µM	?	?
Cn1cc(CN2CCC(C(=O)NC(c3ccc(F)cc3)c3ccc4ccccc4n3)CC2)c2ccccc21 (centres undefined)	-	23µM	?	16µM	-	?
CCCCOC(=O)c1cc(=O)[nH]c2ccc(C)cc12	0	0	15µM	0	0	18µM
NC(=S)Nc1cccc2cc3ccccc3cc12	12µM	0	0	0	?	0
O=C(CNC(=O)C1CCCCC1)Nc1ccccc1Cl	0	0	0	0	0	0
COCCOC(=O)C1=C(C)N(Cc2ccccc2)C(=O)NC1c1ccc(OC)cc1 (centres undefined)	0	0	0	0	?	13µM
Cn1ccc2cc(S(=O)(=O)N3CCC(C(=O)NCCc4ccccc4)CC3)ccc21	-	-	0	-	-	0
SMILES	SW480 rereplic	HT1080-NT tox	KB-3-1 tox	HT1080 IDH1KD tx	MCF10A rerep	KB-V1 cytotox
CCCNC(=O)C/C(C)=N/NC(=O)COc1ccc(C)cc1Br	0	0	0	0	0	?
CC1CCC(C(=O)NC(C(=O)OCC(=O)c2ccccc2)C(C)C)CC1 (centres undefined)	-	-	0	-	-	0
CCOC(=O)CSc1nc2sc3c(c2c(=O)n1-c1ccccc1)CC(C(C)C)OC3 (centres undefined)	-	-	0	-	-	?
CCCc1cc(N2CCN(c3ccc(OC)cc3)CC2)n2cnnc2n1	-	-	?	-	-	0
O=c1oc2ccc(Br)cc2cc1S(=O)(=O)c1ccc(F)cc1	0	?	29.1µM	14.6µM	5.17µM	?
O=C(Nc1cccc(Cl)c1)c1ccc(F)c(S(=O)(=O)N2CCN(c3ccccn3)CC2)c1	0	0	?	?	23µM!	?
COc1cc(/C=N/Nc2nc(Nc3ccccc3)nc(N3CCCCC3)n2)ccc1OCC(=O)O	0	0	0	0	0	0
